Only some compounds are listed: those with a hit (about 10% of all), similar ones and a draw of the others.
HCT116 PTEN-null – growth suppression of PTEN-null HCT116, primary screen, cell-based, CellTiter-Glo. viability, % at 10 µM. AID 827, 2007. HCT116 PTEN-null viability, 60 h; hits give low values. 140,000 tested, 1.2% active;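 active = viability at or below a set limit, 4 SD under the median of all tested compounds, cut at about 3.7% in these data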;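 also: PTEN knockout HCT116 line with beta catenin targeted HCT116 as companion control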
INS promoter inh – inhibitors of insulin promoter-driven GFP, primary screen, imaging, TRM-6 cells (human fetal islet line), eGFP reporter, cell count. inhibition, % at 2 µM. 130,000 tested, 0.9% active. reporter expression induced with tamoxifen;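 active = inhibition above the mean plus 3 SD, with well images judged a real hit on visual review, cut at about 60% in these data, passing the limit was not always enough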
HCT116 bCat-KO – primary screen for growth suppressors in beta-catenin knockout HCT116 cells (colon tumor, human). HCT116 beta-catenin knockout viability, CellTiter-Glo, 60 h; hits give low values. viability, % at 10 µM. 140,000 tested, 1.5% active. AID 818, 2007;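 active = viability at or under a set limit, the compound median less 4 SD, cut at about 6% in these data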;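 also: 0% = Hyamine 1622 control at 20 µM and 100% = untreated cell control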
p97 ATPase inh – inhibitors of human p97 ATPase, primary screen, biochemical. Transitional endoplasmic reticulum ATPase (Homo sapiens), P55072. recombinant p97 ATPase, Kinase-Glo ATP luminescence, 3 h. inhibition, % at 8 µM. 220,000 tested, 0.42% active; in the data active = inhibition above about 15%;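 also: 0% = DMSO vehicle and 100% = wells lacking enzyme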
Target sequence (P55072 whole entry, looked up): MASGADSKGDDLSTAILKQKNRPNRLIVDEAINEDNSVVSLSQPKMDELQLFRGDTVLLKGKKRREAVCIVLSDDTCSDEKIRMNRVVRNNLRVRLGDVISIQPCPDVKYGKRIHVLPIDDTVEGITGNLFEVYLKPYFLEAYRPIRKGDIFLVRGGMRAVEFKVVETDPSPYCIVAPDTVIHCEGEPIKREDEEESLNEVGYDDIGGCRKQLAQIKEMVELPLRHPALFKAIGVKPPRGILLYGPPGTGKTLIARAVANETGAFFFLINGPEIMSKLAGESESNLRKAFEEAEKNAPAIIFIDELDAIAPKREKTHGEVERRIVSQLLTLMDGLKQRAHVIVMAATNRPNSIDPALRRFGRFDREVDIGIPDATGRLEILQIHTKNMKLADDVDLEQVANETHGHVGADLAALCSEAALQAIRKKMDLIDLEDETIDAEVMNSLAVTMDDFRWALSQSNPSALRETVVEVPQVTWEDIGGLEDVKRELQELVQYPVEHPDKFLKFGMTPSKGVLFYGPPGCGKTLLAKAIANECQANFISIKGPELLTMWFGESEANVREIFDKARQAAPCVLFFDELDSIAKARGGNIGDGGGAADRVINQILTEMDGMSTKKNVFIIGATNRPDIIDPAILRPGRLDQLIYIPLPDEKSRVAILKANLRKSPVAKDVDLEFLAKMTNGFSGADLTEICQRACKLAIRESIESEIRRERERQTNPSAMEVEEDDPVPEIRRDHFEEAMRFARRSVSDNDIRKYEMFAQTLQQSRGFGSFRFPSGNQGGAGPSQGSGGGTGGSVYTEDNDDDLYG
ROMK primary – ROMK potassium channel modulators, primary screen, cell-based, thallium flux, MLSMR library; ATP-sensitive inward rectifier potassium channel 1 (Homo sapiens), P48048; Tet-inducible ROMK, thallium flux fluorescence; actives lie on both sides; B-score at 10 µM; 130,000 tested, 2% active; AID 1918, 2009;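 active = signal ratio slope over the read window, or its plate-corrected B-score, at least 3 SD from the plate mean, either direction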;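 also: B-score of the F/F0 ratio slope over 7 to 12 s after thallium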
Lmaj promast – Leishmania major promastigote growth inhibition, primary screen. 200,000 tested, 9% active. Leishmania major promastigotes, resazurin fluorescence viability. inhibition, % at 10 µM; in the data active = inhibition above about 50%;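 also: promastigotes grown with compound for 44 hours at 28 °C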
The depositor's hits bear a star; / = no result shown.

SMILES	HCT116 PTEN-null	INS promoter inh	HCT116 bCat-KO	p97 ATPase inh	ROMK primary	Lmaj promast
N#C/C(=C1/C(=O)Nc2ccc(Br)cc21)c1ccccn1	/	/	/	-2	-1.6	47
CCOCCCNC(=O)C(c1ccc(OC)cc1)N(Cc1cccs1)C(=O)c1ccccc1O (stereo unspecified)	/	/	/	0	0.24	13
O=C(OCCN1C(=O)c2cccc3c(N4CCOCC4)ccc(c23)C1=O)c1ccc(Cl)cc1Cl	9	/	10	4	/	5
Cc1ccc(C)c(N2CCN(S(=O)(=O)c3cccc4cccnc34)CC2)c1	/	10	/	-1	-0.027	66*
COCCn1c(SCc2nc3ccccc3c(=O)[nH]2)nc2ccccc2c1=O	/	/	/	-4	-0.63	20
COc1c(Cl)cnn(-c2ccc(C)cc2)c1=O	1.1*	-57	1.2*	-1	/	-2
Cc1ccc2nc3c(c(Nc4ccccc4)c2c1)CCC3	/	/	/	9	/	/
Cc1nccn1-c1cc(C(C)(C)C)nc2c(-c3ccccc3)cnn12	89	4	84	-3	2.1	67*
COc1ccc(/C=N/NC(=S)Nc2ccccc2[N+](=O)[O-])cc1O	53	14	53	-5	0.012	57*
CCCOc1ccc(C(=O)C(CN2CCOCC2)c2ccccc2)cc1 (stereo unspecified)	2.1*	47	2.6*	2	/	100*
CCC(=O)Nc1cc(OC)c(NC(=O)c2ccccc2)cc1OC	102	0	102	0	/	77*
COc1ccc(OCc2cccc(C(=O)Nc3ccc(CN4CCCCC4)cc3)c2)cc1	7	17	10	3	-1.2	78*
Cc1cc(C(=O)NCC2COc3ccccc3O2)c2ccccc2n1 (stereo unspecified)	/	83*	/	4	-1.8	-8
Nc1nc(CN2CCN(C(=O)c3ccco3)CC2)nc(Nc2cccc(Cl)c2)n1	/	67	/	-8	-1.8	13
N#C/C(=N\Nc1ccc(Cl)cc1)C(N)=S	/	/	/	7	0.28	/
O=[N+]([O-])c1ccc(Nc2ccc(F)cc2)nc1	87	/	97	-5	-0.51	1
N#Cc1c2ccc(O)cc2n2ccccc12	/	/	/	7	-4.7*	100*
O=C(NCc1cccnc1)/C(=C\c1ccc(-c2ccc(Br)cc2)o1)S(=O)(=O)c1ccccc1	0.9*	4	1.6*	2	/	100*
O=c1cc(C(Cl)(Cl)Cl)oc2c1ccc1ccccc12	2.6*	58	2.5*	5	-1.1	98*
CCC(NC(=O)c1ccccc1NC(=O)c1ccccc1)C(=O)NNC(=O)c1cccnc1 (stereo unspecified)	/	/	/	-2	/	/
COc1ccc(C(=O)/C=C/c2ccccc2F)c(OC(=O)c2ccc([N+](=O)[O-])cc2)c1	23	/	32	1	0.83	91*
N#Cc1c(N)nc(SCc2ccncc2)c(C#N)c1-c1cccs1	87	26	83	0	/	17
CSc1ccc(N/N=C(/C#N)S(=O)(=O)C(C)(C)C)cc1	/	-27	/	2	-3.2*	-4
S=C(Nc1ccc(Cl)cc1)NC1CCN(Cc2ccccc2)CC1	41	-6	23	-1	-1.7	99*
COC(=O)C1=CN(Cc2cccs2)C=C(C(=O)OC)C1c1ccc(OC)cc1OC	/	/	/	1	-0.0023	98*
SMILES	HCT116 PTEN-null	INS promoter inh	HCT116 bCat-KO	p97 ATPase inh	ROMK primary	Lmaj promast
Cc1noc(C)c1S(=O)(=O)Nc1ccc(C(=O)N2CCN(c3cccc(Cl)c3)CC2)cc1	104	-15	100	-2	0.63	-5
O=C(COC(=O)c1ccccc1Br)Nc1ccccc1F	/	/	/	2	-0.8	-6
CCc1ccc(NC(=O)CN(c2ccccc2)S(=O)(=O)N(C)C)cc1	/	-60	/	-3	-0.22	-1
CC(=O)Nc1ccc(NC(=O)C(C)OC(=O)c2ccccc2NS(=O)(=O)c2cccs2)cc1 (stereo unspecified)	/	/	/	-1	/	/
COCCn1c(N)c(C(=O)NCC2CCCO2)c2nc3ccccc3nc21 (stereo unspecified)	60	/	64	-4	-3.2	16
CCOc1ccc(NS(=O)(=O)c2cc(Cl)ccc2OC)cc1	71	20	75	-2	/	12
COCCn1c(Cc2ccccc2)nnc1SCc1nc2ccccc2c(=O)[nH]1	66	0	69	6	/	-3
Cc1ncoc1C(=O)N1CCCC(C(=O)c2ccc(-c3ccccc3)cc2)C1 (stereo unspecified)	/	/	/	-2	-0.96	-7
COc1ccc(-c2csc(NC(=O)C3CCCCN3S(=O)(=O)c3ccccc3)n2)cc1 (stereo unspecified)	17	13	10	8	/	70*
CSc1nnc(-c2sc3cc(Cl)ccc3c2Cl)n1C	74	-6	64	-2	-0.7	9
COc1ccc(C(=O)N2CCNC(=O)C2CC(=O)Nc2ccc(C)cc2)cc1 (stereo unspecified)	/	/	/	-3	-0.27	100*
CC(C)CCOc1ccc(C(=O)CCNC(C)C(=O)O)cc1 (stereo unspecified)	91	-28	82	3	-0.29	-10
COc1cc(/C=C/C(=O)OCC(=O)Nc2ccc3c(c2)OCCO3)ccc1OCC#N	99	18	104	5	-0.00077	40
CCn1ncc(/C=N\NC(=O)c2csc3ccccc23)c1C	29	/	30	2	2.8	62*
CC(C1CC1)N(Cc1ccccc1)C(=S)Nc1cccc(C(F)(F)F)c1 (stereo unspecified)	71	-28	74	1	-1	88*
O=c1c2ccccc2nnn1CSc1nnc(-c2ccc3c(c2)OCO3)o1	89	/	93	4	/	-3
Cn1c(C2=C(O)CN(Cc3ccccc3)C2=N)nc2ccccc21	/	/	/	0	/	/
Fc1ccccc1Cc1noc(CN2CCC(OCc3cccnc3)CC2)n1	/	/	/	1	1	12
CCc1ccc(N(CC(=O)Nc2ccccc2C(=O)N2CCOCC2)S(C)(=O)=O)cc1	101	-35	95	0	0.84	51*
CCOC(=O)C1=C(C)Nc2nc(SCC)nn2C1c1ccc(OC)cc1 (stereo unspecified)	77	0	98	0	1.1	2
COc1cc(/C=C/C(=O)c2ccc(NS(=O)(=O)c3ccc(C)cc3)cc2)ccc1OC(F)F	2.9*	7	4.8*	4	0.51	98*
Clc1cccc(Cl)c1CSc1nnc(-c2sccc2-n2cccc2)o1	85	/	87	5	/	-1
CCc1cccc(CC)c1NC(=O)c1cc(CN2C(=O)c3ccccc3C2=O)ccc1OC	94	22	96	-4	/	88*
CC[n+]1c(/C=C2\Sc3ccccc3N2C)ccc2cccc(C)c21	/	/	/	0	/	100*
CC(=O)Nc1ccc(-c2csc(Nc3ccc(Cl)cn3)n2)cc1	/	45	/	-8	-0.8	59*
COc1ccc(C(=O)COC(=O)c2ccc(NC(=O)c3ccccc3)cc2)cc1	33	57	1.1*	4	/	-6

Screens deposited in PubChem BioAssay by several laboratories.
